Outcome and AC50 data for six molecules are collected here from PubChem BioAssay (EPA / NIEHS).

Read-out in experiment [1]: Interleukin-8 (IL8), CXCL8 (gene 3576)
The experiment is described as follows: BSK_CASM3C_IL8: BioMAP Diversity Plus: CASM3C Assay for Interleukin-8 (IL8) Biomarker Activity (AID 2283042).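 Note: IL-8 protein level quantified by ELISA.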 Particulars: primary human coronary artery smooth muscle cells; actives raise or lower the signal.

Read-out in experiment [2]: Human Leukocyte Antigen - DR isotype (HLADR), HLA-DRA (gene 3122)
The experiment is described as follows: BSK_CASM3C_HLADR: BioMAP Diversity Plus: CASM3C Assay for Human Leukocyte Antigen - DR isotype (HLADR) Biomarker Activity (AID 2283043).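 Note: cell-surface HLA-DR protein level quantified by ELISA.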 Particulars: primary human coronary artery smooth muscle cells; actives raise or lower the signal.

Read-out in experiment [3]: Macrophage colony-stimulating factor (MCSF), CSF1 (gene 1435)
The experiment is described as follows: BSK_CASM3C_MCSF: BioMAP Diversity Plus: CASM3C Assay for Macrophage colony-stimulating factor (MCSF) Biomarker Activity (AID 2283044).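 Note: M-CSF protein amount quantified by ELISA after 24 h exposure.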 The settings on record: primary human coronary artery smooth muscle cells; actives raise or lower the signal.

Read-out in experiment [4]: Low-density lipoprotein receptor (LDLR), LDLR (gene 3949)
The experiment can be described thus: BSK_CASM3C_LDLR: BioMAP Diversity Plus: CASM3C Assay for Low-density lipoprotein receptor (LDLR) Biomarker Activity (AID 2283045).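 Note: LDLR protein level on the cell surface quantified by ELISA.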 The settings on record: primary human coronary artery smooth muscle cells; actives raise or lower the signal.

Read-out in experiment [5]: Monocyte Chemoattractant Protein-1 (MCP1), CCL2 (gene 6347)
The experiment is described as follows: BSK_CASM3C_MCP1: BioMAP Diversity Plus: CASM3C Assay for Monocyte Chemoattractant Protein-1 (MCP1) Biomarker Activity (AID 2283046).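 Note: MCP-1 level quantified by ELISA 24 h after dosing.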 The settings on record: primary human coronary artery smooth muscle cells; actives raise or lower the signal.

Experiment [6] is described as follows: BSK_CASM3C_Proliferation: Cell Proliferation Assessment in the BioMAP Diversity Plus: CASM3C Assay (AID 2283047).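 Note: sulforhodamine B total protein stain as relative cell number at 560 nm; sub-confluent cells exposed 48 h before staining; fitted both ways against DMSO so gain or loss of cell number.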 Particulars: primary human coronary artery smooth muscle cells.
Read-out in experiment [7]: Monokine induced gamma interferon (MIG), CXCL9 (gene 4283)
The experiment can be described thus: BSK_CASM3C_MIG: BioMAP Diversity Plus: CASM3C Assay for Monokine induced gamma interferon (MIG) Biomarker Activity (AID 2283048).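 Note: MIG protein level measured by ELISA.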 The settings on record: primary human coronary artery smooth muscle cells; actives raise or lower the signal.

Read-out in experiment [8]: serum amyloid A (SAA), SAA1 (gene 6288)
The experiment is described as follows: BSK_CASM3C_SAA: BioMAP Diversity Plus: CASM3C Assay for serum amyloid A (SAA) Biomarker Activity (AID 2283049).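 Note: SAA protein level quantified by ELISA.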 The settings on record: primary human coronary artery smooth muscle cells; actives raise or lower the signal.

A short description of experiment [9]: BSK_CASM3C_SRB: Viability Assessment in the BioMAP Diversity Plus: CASM3C Assay (AID 2283050).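 Note: total protein by SRB staining as cytotoxicity measure in parallel cultures; cells exposed to compound for 24 h.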 Particulars: primary human coronary artery smooth muscle cells.
Read-out in experiment [10]: Thrombomodulin, THBD (gene 7056)
The experiment can be described thus: BSK_CASM3C_Thrombomodulin: BioMAP Diversity Plus: CASM3C Assay for Thrombomodulin Biomarker Activity (AID 2283051).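 Note: thrombomodulin protein level measured by ELISA 24 h after dosing.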 Particulars: primary human coronary artery smooth muscle cells; actives raise or lower the signal.

Read-out in experiment [11]: Tissue Factor, F3 (gene 2152)
The experiment can be described thus: BSK_CASM3C_TissueFactor: BioMAP Diversity Plus: CASM3C Assay for Tissue Factor Biomarker Activity (AID 2283052).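 Note: cell surface tissue factor protein level read by ELISA.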 The settings on record: primary human coronary artery smooth muscle cells; actives raise or lower the signal.

Read-out in experiment [12]: Interferon-gamma inducible Protein 10 (IP10), CXCL10 (gene 3627)
The experiment is described as follows: BSK_hDFCGF_IP10: BioMAP Diversity Plus: hDFCGF Assay for Interferon-gamma inducible Protein 10 (IP10) Biomarker Activity (AID 2283053). Particulars: primary human foreskin fibroblasts; actives raise or lower the signal. The essentials: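 Primary foreskin fibroblasts, human; 24 h compound exposure; IP-10 by ELISA; bidirectional fit vs DMSO.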

Read-out in experiment [13]: Urokinase-type plasminogen activator receptor (uPAR), PLAUR (gene 5329)
The experiment is described as follows: BSK_CASM3C_uPAR: BioMAP Diversity Plus: CASM3C Assay for Urokinase-type plasminogen activator receptor (uPAR) Biomarker Activity (AID 2283054).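 Note: cell-surface uPAR protein level quantified by ELISA.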 The settings on record: primary human coronary artery smooth muscle cells; actives raise or lower the signal.

Read-out in experiment [14]: Vascular cell adhesion molecule 1 (VCAM1), VCAM1 (gene 7412)
The experiment is described as follows: BSK_CASM3C_VCAM1: BioMAP Diversity Plus: CASM3C Assay for Vascular cell adhesion molecule 1 (VCAM1) Biomarker Activity (AID 2283055).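 Note: VCAM-1 protein level quantified by ELISA on the cells.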 The settings on record: primary human coronary artery smooth muscle cells; actives raise or lower the signal.

Read-out in experiment [15]: Collagen III, COL3A1 (gene 1281)
The experiment can be described thus: BSK_hDFCGF_CollagenIII: BioMAP Diversity Plus: hDFCGF Assay for Collagen III Biomarker Activity (AID 2283056). Particulars: primary human foreskin fibroblasts; actives raise or lower the signal. The essentials:
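Cells: human foreskin fibroblasts, primary. Dosing followed by 24 h incubation, then ELISA for collagen III. Both increases and decreases scored relative to DMSO.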

Read-out in experiment [16]: Epidermal growth factor receptor (EGFR), EGFR (gene 1956)
The experiment can be described thus: BSK_hDFCGF_EGFR: BioMAP Diversity Plus: hDFCGF Assay for Epidermal growth factor receptor (EGFR) Biomarker Activity (AID 2283057). Particulars: primary human foreskin fibroblasts; actives raise or lower the signal. In a few lines:
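hDFCGF system, primary human foreskin fibroblasts; compound 24 h; EGFR measured by ELISA; DMSO = negative control/baseline; bidirectional fitting.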

Read-out in experiment [17]: Interleukin-8 (IL8), CXCL8 (gene 3576)
The experiment is described as follows: BSK_hDFCGF_IL8: BioMAP Diversity Plus: hDFCGF Assay for Interleukin-8 (IL8) Biomarker Activity (AID 2283058). Particulars: primary human foreskin fibroblasts; actives raise or lower the signal. The essentials: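 IL-8 levels from compound-treated primary human fibroblasts were read by ELISA at 24 h, with DMSO serving as baseline for bidirectional fitting.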

Experiment [18] can be described thus: BSK_hDFCGF_Proliferation: Cell Proliferation Assessment in the BioMAP Diversity Plus: hDFCGF Assay (AID 2283059).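 Note: curves fitted for both rise and fall of signal versus DMSO baseline.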 The settings on record: primary human foreskin fibroblasts. The essentials:
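Total protein read at 560 nm after 0.1% SRB staining of TCA-fixed human skin fibroblasts, […]. Activity is fitted in both directions relative to DMSO as baseline.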

Read-out in experiment [19]: Macrophage colony-stimulating factor (MCSF), CSF1 (gene 1435)
The experiment can be described thus: BSK_hDFCGF_MCSF: BioMAP Diversity Plus: hDFCGF Assay for Macrophage colony-stimulating factor (MCSF) Biomarker Activity (AID 2283060). Particulars: primary human foreskin fibroblasts; actives raise or lower the signal. The essentials:
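M-CSF levels, determined by ELISA, are taken at 24 h after dosing human skin fibroblasts. Responses in either direction are fitted with DMSO serving as the baseline.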

Experiment [20] can be described thus: BSK_hDFCGF_SRB: Viability Assessment in the BioMAP Diversity Plus: hDFCGF Assay (AID 2283061).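 Note: cells exposed to compound for 24 h before the read.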 The settings on record: primary human foreskin fibroblasts. The essentials:
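Cells were dosed with test chemical, cultured 24 h, fixed with 10% TCA, then stained with 0.1% SRB and read at 560 nm. The fibroblasts were human foreskin primary cells, and DMSO served as baseline.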

SMILES strings stand for the structures. Calls of active or inactive are those of the source. Rule for the calls: active = hit-call score of the fitted dose curve at least 0.9, where 1 is the maximum; inactive = score below 0.9.

For the molecule `Clc1ccc(Cl)cc1`, the outcome in experiment [1], in experiment [2], in experiment [3], in experiment [4], in [5] and in experiment [6] was inactive. Moreover, the outcome in [7], in [8], in experiment [9], in experiment [10], in experiment [11] and in experiment [12] was inactive. In addition, the result in experiment [13], in experiment [14], in experiment [15], in experiment [16], in experiment [17] and in [18] was inactive. The result in [19] and in [20] was inactive.
Turning to `O=C(NC(=O)c1cc(F)c(F)cc1Cl)Nc1cc(F)ccc1N1CCC(C(=O)O)CC1`, the result in experiment [1], in experiment [2], in experiment [3], in experiment [4], in [5] and in [6] was inactive. The result in experiment [7], in experiment [8], in [9], in experiment [10], in experiment [11] and in [12] was inactive. Also, the outcome in experiment [13], in [14], in [15], in [16], in experiment [17] and in experiment [18] was inactive. Moreover, the result in [19] and in experiment [20] was inactive.
On to `Cc1ccccc1O`, for which the result in experiment [1], in experiment [2], in [3], in experiment [4], in experiment [5] and in experiment [6] was inactive. Moreover, the outcome in experiment [7], in [8], in experiment [9], in experiment [10], in experiment [11] and in experiment [12] was inactive. The outcome in [13], in experiment [14], in [15], in experiment [16], in [17] and in experiment [18] was inactive. Besides, the result in experiment [19] and in experiment [20] was inactive.
In the case of `CCCCCCCCCc1ccc(O)cc1`, the AC50 was 33 µM (active) in [1]; 31.4 µM (active) in [2]; 34.6 µM (active) in experiment [3]; 29.3 µM (active) in experiment [4]; 31.8 µM (active) in experiment [5]; 16 µM (active) in experiment [6]. The AC50 in [7] is 36.1 µM (active); in experiment [8], 29.8 µM (active); in [9] it was 34.1 µM (active); in [10], 37.8 µM (active); in experiment [11] it was 28.7 µM (active); in experiment [12], 14.1 µM (active). Further, the half-maximal activity concentration (AC50) in experiment [13] was 38.2 µM (active); in experiment [14], 33.6 µM (active); in [15], 9.87 µM (active); in experiment [17], 17.2 µM (active); in experiment [18], 5.93 µM (active); in experiment [19], 13.6 µM (active). Moreover, the AC50 in experiment [20] was 15.4 µM (active). Moreover, the result in experiment [16] was inactive.
As to `Sc1ccccc1`, the result in [1], in experiment [2], in [3], in experiment [4], in experiment [5] and in experiment [6] was inactive. Also, the outcome in experiment [7], in experiment [8], in experiment [9], in experiment [10], in experiment [11] and in experiment [12] was inactive. Moreover, the result in [13], in [14], in experiment [15], in experiment [16], in experiment [17] and in [18] was inactive. Besides, in experiment [20], the outcome was inactive.
For `CCCCCCCCCC[N+](C)(C)CCCCCCCCCC`, the AC50 in experiment [1] was 5.54 µM (active); in [2] it was 4.72 µM (active); in experiment [3], 3.08 µM (active); in experiment [4], 5.09 µM (active); in experiment [5] it was 4.41 µM (active); in [6], 2.67 µM (active). Also, the AC50 was 8.03 µM (active) in [7]; 5.46 µM (active) in [8]; 5.43 µM (active) in [9]; 1.69 µM (active) in [11]; 2.44 µM (active) in experiment [12]; 3.56 µM (active) in experiment [13]. Also, the AC50 is 5.15 µM (active) in experiment [14]; 1.76 µM (active) in [15]; 1.22 µM (active) in [16]; 3.01 µM (active) in experiment [17]; 0.154 µM (active) in experiment [18]; 1.81 µM (active) in [20]. The outcome in [10] was inactive.

Broadly, the AC50 is the concentration at which the activity in the assay is half-maximal.
